Data: PubChem BioAssay (NCI)
Compounds without any hit were thinned out: in the full panel of roughly 83,000, 20% have a hit.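 Compound tested at a single concentration for 48 hours in 96-well plates; a percent growth value below 10 was scored as active.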

Legend:
Test in all cases: NCI-60 one-dose screen, 48 h (100 = growth as untreated, 0 = no growth, -100 = all killed)
Conditions in all cases: 10 µM unless noted
[1] = system: HCT-15 colon
[2] = system: HT29 colon
[3] = system: SNB-75 CNS
[4] = system: SNB-19 CNS
[5] = system: U251 CNS
[6] = system: PC-3 prostate
[7] = system: SK-MEL-5 melanoma
[8] = system: UACC-62 melanoma
[9] = system: LOX IMVI melanoma
[10] = system: SK-MEL-28 melanoma
[11] = system: SK-MEL-2 melanoma
[12] = system: EKVX NSCLC
[13] = system: SN12C renal
[14] = system: UO-31 renal
[15] = system: TK-10 renal
[16] = system: ACHN renal
[17] = system: CAKI-1 renal
[18] = system: A498 renal
[19] = system: CCRF-CEM leukemia
[20] = system: MOLT-4 leukemia

Measured: growth

CC(=O)OCCc1ccccc1
inactive: [1] 107% | [2] 107% | [3] 74.4% | [4] 102% | [5] 100% | [6] 99.2% | [7] 105% | [8] 100% | [9] 101% | [10] 111% | [11] 99.6% | [12] 96.2% | [13] 95% | [14] 97.8% | [15] 106% | [16] 100% | [17] 77.1% | [18] 95.5% | [19] 105% | [20] 91.9%

O=c1oc2ccc(Cl)cc2cc1-c1cs/c(=N/N=C\c2ccc(Cl)cc2)n1/N=C/c1ccc(Cl)cc1
inactive: [1] 105% | [2] 91.8% | [3] 123% | [4] 98.4% | [5] 102% | [6] 99.4% | [7] 104% | [8] 93.8% | [9] 110% | [10] 110% | [11] 92.6% | [12] 107% | [13] 94% | [14] 90.1% | [15] 99.4% | [16] 112% | [17] 110% | [18] 83.9% | [19] 104% | [20] 93.8%

C[C@H]1[C@H]2C3=CC[C@@H]4[C@@]5(C)C/C(=C/c6ccncc6)C(=O)C(C)(C)[C@@H]5CC[C@@]4(C)[C@]3(C)CC[C@@]2(C(=O)N2CCN(C)CC2)CC[C@@H]1C
inactive: [1] 66% | [2] 46.9% | [3] 76.3% | [4] 78.2% | [5] 68.8% | [6] 33.9% | [7] 87.7% | [8] 80.2% | [9] 84.3% | [10] 101% | [11] 96.3% | [12] 78.3% | [13] 78.9% | [14] 62.4% | [15] 86.1% | [16] 91% | [17] 75.1% | [18] 93.9% | [19] 64.7% | [20] 52.1%

Cc1c(C(=O)O)nnn1-c1nccs1
inactive: [1] 98% | [2] 89.7% | [3] 81.8% | [4] 98.1% | [5] 92.1% | [6] 89.4% | [7] 99.6% | [8] 96.2% | [9] 96.7% | [10] 108% | [11] 94.1% | [12] 92.9% | [13] 101% | [14] 91% | [15] 101% | [16] 99.9% | [17] 94.3% | [18] 86.4% | [19] 93.3% | [20] 103%

CCOC(=O)C(O)C(O)(c1ccccc1)c1ccccc1 (stereo not given)
inactive: [1] 98% | [2] 99.7% | [3] 89.7% | [4] 114% | [5] 97.3% | [6] 96.8% | [7] 97.6% | [8] 98.5% | [9] 102% | [10] 95.8% | [11] 102% | [12] 100% | [13] 99% | [14] 91.2% | [15] 100% | [16] 97.4% | [17] 97% | [18] 98.3% | [19] 99.1% | [20] 95.1%

CCC(O)(C(c1ccccc1)c1ccccn1)C(c1ccccc1)c1ccccn1 (stereo not given)
inactive: [1] 103% | [2] 102% | [3] 99.4% | [4] 108% | [5] 107% | [6] 97.4% | [7] 106% | [8] 113% | [9] 98% | [10] 107% | [11] 97.5% | [12] 97.7% | [13] 110% | [14] 84.3% | [15] 107% | [16] 95.2% | [17] 90.3% | [18] 96.7% | [19] 114% | [20] 87%

C/C(=N\NC(=O)Cn1c(-c2ccc(S(C)(=O)=O)cc2)nc2cc(Cl)ccc21)c1ccc(Cl)cc1
inactive: [1] 77% | [2] 79.7% | [3] 69.7% | [4] 84.3% | [5] 79.7% | [6] 49.2% | [7] 84.2% | [8] 76.2% | [9] 89.4% | [10] 90% | [11] 91.1% | [12] 76.6% | [13] 84% | [14] 62.7% | [15] 101% | [16] 85.8% | [17] 74% | [18] 89.8% | [19] 76.2% | [20] 61.5%

Cc1nc(Nc2ccc(NC(=S)Nc3ccccc3)cc2)nc2nc(Nc3ccc(S(=O)(=O)O)cc3)[nH]c(=O)c12
inactive: [1] 127% | [2] 145% | [3] 128% | [4] 96.2% | [5] 110% | [6] 99.5% | [7] 117% | [8] 105% | [9] 109% | [10] 125% | [11] 104% | [12] 111% | [13] 109% | [14] 78.9% | [15] 125% | [16] 128% | [17] 82.5% | [18] 158% | [19] 84.5% | [20] 89.7%
